# Measured values as given in PubChem BioAssay AID624134 (Broad Institute, 2012).
# About 1,100 (69%) of roughly 1,600 compounds were called active. The set was probably picked from earlier hits. These entries were drawn from the full list. Results with a measured potency or affinity are listed apart. Inconclusive results are not listed.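 Rule for the calls: active = signal drop with fitted half-maximal concentration no higher than twice the top valid tested concentration; inconclusive = flat curve with 30 to 70% signal loss, or poor fit; inactive = the rest, including signal rises and flat curves within 30%.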
# Assay: HepG2 cell cytotoxicity, dose response, cytotoxicity control for Shn3 inhibitor project, CellTiter-Glo, cherry-picked (AID 624134)
# Conditions: HepG2 viability, CellTiter-Glo ATP luminescence, 48 h; series mostly up to 35 µM
row,Compound,outcome
1,CCCOc1ccccc1C1CC(=O)Nc2cc3c(cc21)OCCO3 (stereo not given),inactive
2,COc1cc(C#Cc2c(-c3cncn3C)n(C)c3ccc(-c4ccc(OC)nc4)cc23)cc(OC)c1,inactive
3,O=C(c1n[nH]c(=O)c2ccccc12)N1CCN(C2c3ccccc3-c3ccccc32)CC1,inactive
4,Cn1cc(CN(CCO)Cc2cccs2)c(-c2cccc(Cl)c2)n1,inactive
5,Cc1noc(C)c1COC(=O)[C@@H](NC(=O)c1ccccc1)C(C)C,inactive
6,COc1ccc(CN(C(=O)CSc2nnc(-c3ccc(F)cc3)o2)c2ccc(F)cc2)cc1,inactive
7,Fc1ccccc1N1CCN(Cc2nc(-c3ccccc3)no2)CC1,inactive
8,O=C(Nc1cc2c3c(c1)C1CCCC1CN3CC1CCCC21)c1ccc([N+](=O)[O-])cc1 (stereo not given),inactive
9,CCCCC[C@H]1CN(Cc2ccc(OC)cc2)C(=O)[C@@H]1CC(=O)NCc1ccccc1,inactive
10,Cc1ccc(CS(=O)(=O)c2ncc(Cl)c(C(=O)Nc3nnc(C)s3)n2)cc1,inactive
11,CSc1nnc(NC(=O)c2nc(S(=O)(=O)Cc3ccccc3F)ncc2Cl)s1,inactive
12,CCn1c(=O)c(C(=O)Nc2nc3ccccc3[nH]2)c(O)c2ccccc21,inactive
13,CCOC(=O)c1cccc(NC2c3ccccc3C(=O)N2Cc2ccco2)c1 (stereo not given),inactive
14,CCOC(=O)Cn1c(=O)c(-c2cc(Br)ccc2N)nc2ccccc21,inactive
15,CCOC(=O)Cn1c(S(=O)(=O)Cc2ccccc2Cl)nc(-c2ccccc2)c1-c1ccccc1,inactive
16,CCOC(=O)c1c(C)[nH]c(C)c1C(=O)CSc1nc2ccccc2c(=O)n1-c1ccc(CC)cc1,inactive
17,CSc1nnc(-c2ccco2)n1-c1ccccc1,inactive
18,CCC(C)c1ccc(S(=O)(=O)N2CCN(C(=O)c3ccc(Cl)c(S(=O)(=O)N4CCOCC4)c3)CC2)cc1 (stereo not given),inactive
19,CCCCCCC#Cc1ccc2c(c1)COc1c3ccccc3nn1-2,inactive
20,O=C(O)C1(Nc2ccccc2Cl)CCCC1,inactive
21,Cc1ccn2cc(-c3ccc(O)c(O)c3)nc2c1,inactive
22,Cc1ccc(-c2cn3cc(C)ccc3n2)cc1,inactive
23,COC(=O)C12OCC34C(CC5C(C)=C(O)C(=O)CC5(C)C3C(O)C1O)OC(=O)C(OC(=O)C=C(C)C)C24 (stereo not given),inactive
24,O=C(NCCCn1ccnc1)C(=O)NCC1OCCCN1S(=O)(=O)c1ccccc1 (stereo not given),inactive

row,Compound,outcome
1,CC(C)c1c(O)c2c(n(-c3ccccc3)c1=O)CCCC2,inactive
2,Cc1ccc(NC(=O)c2cc3ccccc3oc2=O)cc1S(=O)(=O)N(C)C,inactive
3,O=C1CCc2cccc(O)c2N1,inactive
4,Cc1ccc(Cn2ccc(NC(=O)c3nn(C)cc3[N+](=O)[O-])n2)cc1,inactive
5,Cc1ccc(C(=O)Nc2cnc3ccccc3c2)cc1,inactive
6,COC(=O)c1ccccc1NC(=S)N(Cc1ccc2c(c1)OCO2)Cc1cc2cc(OC)ccc2[nH]c1=O,inactive
7,CC(C)c1nnc(NC(=O)c2nc(S(=O)(=O)Cc3ccc(F)cc3)ncc2Cl)s1,inactive
8,COCc1nn2c(N)c(C#N)cnc2c1-c1ccccc1,inactive
9,C=CCOc1nc2c(c(=O)n(C)c(=O)n2C)n1Cc1ccc(Cl)cc1,inactive
10,COc1ccc(CCNC(=O)CCC(=O)N2CCOc3ccc(Cl)cc32)cc1OC,inactive
11,CCOC(=O)N1CCN(CC(c2ccccc2)c2ccccc2)CC1,inactive
12,COc1ccccc1NC(=O)Cn1cc(C(=O)C2CC2)c2ccccc21,inactive
13,CCC(CC)CN1C(N(C)C)=NC[C@@H]1CC(C)C,inactive
14,CCOC(=O)C1CCCN(S(=O)(=O)c2ccc(S(=O)(=O)N3CCCC3)cc2)C1 (stereo not given),inactive
15,CN(CC(=O)NCc1ccc2c(c1)OCO2)S(=O)(=O)c1ccc(Br)s1,inactive
16,Cc1cccc(CCN2C(N(C)C)=NC[C@@H]2CC(C)C)c1,inactive
17,O=C1C=C(N2CCOCC2)c2ccccc2C1=O,inactive
18,COc1cc(OC)c(OC)cc1/C=C1\CC(C)C/C(=C\c2cc(OC)c(OC)cc2OC)C1=O (stereo not given),inactive
19,Cc1ccc(C)c(S(=O)(=O)Nc2ccc(-n3cnnn3)cc2)c1,inactive
20,CC1(Cc2ccc(OC(F)(F)F)cc2)C(=O)Nc2c(Cl)ccc(Cl)c21 (stereo not given),inactive
21,Cc1nn(Cc2noc(C(=O)NC3CCC(C)CC3)n2)c(C)c1Br (stereo not given),inactive
22,Cc1nn(Cc2c(Cl)cccc2Cl)c(C)c1NC(=O)c1cn(-c2ccccc2)nc1-c1ccccc1,inactive
23,CCOC(=O)CC1CCCCN1C(=O)c1cc(COc2cccc3cnccc23)on1 (stereo not given),inactive
24,CCCOc1ccc2oc(=O)c3c(c2c1)CCCN3C(=O)CN1CCN(c2ncccn2)CC1,inactive

row,Compound,outcome
1,OC(c1ccccc1)C(O)C(c1ccccc1)N1CCCCC1 (stereo not given),inactive
2,OCCCNc1nccc(-c2cc(Nc3cccc(Cl)c3)ncn2)n1,inactive
3,OCCCNc1cc(-c2ccnc(Nc3cccc(Cl)c3)n2)ccn1,inactive
4,COc1ccc(OC)c(C(c2nnnn2Cc2ccccc2)N2CCN(C3CCCCC3)CC2)c1 (stereo not given),inactive
5,O=S(=O)(c1ccc(Cl)cc1)n1ccc2cccnc21,inactive
6,Cc1sc2ncnc(N3CCN(S(=O)(=O)c4ccccc4)CC3)c2c1C,inactive
7,O=C(CN1C(=O)C2CCCCC2C1=O)NC1CCCc2ccccc21 (stereo not given),inactive
8,CCc1ccc(-n2c(O)c(C=NCCN(CC)CC)c(=O)[nH]c2=O)cc1,inactive
9,CC(C)c1nnc(NC(=O)c2nc(S(=O)(=O)Cc3ccccc3)ncc2Cl)s1,inactive
10,O=C1CC(c2ccccc2)CC(O)=C1C=Nc1cccc(Cl)c1 (stereo not given),inactive
11,CC(=O)N1CCN(C(=O)CCc2cc(C(C)(C)C)c(O)c(C(C)(C)C)c2)CC1,inactive
12,COC(=O)[C@@]12CCCCN1[C@H](c1ccc(SC3CCCCC3)c(OC)c1)[C@@H]1C(=O)N(C)C(=O)[C@@H]12,inactive
13,CCSc1nnc(NC(=O)c2nc(S(=O)(=O)Cc3ccc(F)cc3)ncc2Cl)s1,inactive
14,CSc1nnc(NC(=O)c2nc(S(=O)(=O)Cc3cccc(C)c3)ncc2Cl)s1,inactive
15,Cc1ccc(CS(=O)(=O)c2ncc(Cl)c(C(=O)Nc3nnc(C(C)C)s3)n2)cc1,inactive
16,CC(C)(C)[C@@H]1COC(=O)[C@@H](NC(=O)OCC2c3ccccc3-c3ccccc32)C/C=C\C[C@@H](CC(=O)NCCO)C(=O)N1,inactive
17,C[C@H]1COC(=O)[C@H](NC(=O)OCC2c3ccccc3-c3ccccc32)C/C=C\C[C@H](CC(=O)N(CCO)Cc2ccccc2)C(=O)N1,inactive
18,O=C(CN1C(=O)c2ccccc2S1(=O)=O)c1ccc2c(c1)OCCCO2,inactive
19,COC(=O)[C@@]12CCCN1[C@H](c1ccc(-c3ccc(OC)cc3)cc1)[C@@H]1C(=O)N(C)C(=O)[C@@H]12,inactive
20,O=C1/C(=C/c2ccccn2)SC(=S)N1Nc1ncc(C(F)(F)F)cc1Cl,inactive
21,COc1cc(NC(=O)COc2cccc3c2OC(C)(C)C3)cc(OC)c1OC,inactive
22,CCOC(=O)c1c(C)[nH]c(C(=O)COC(=O)[C@H](C)N2C(=O)C3CCCCC3C2=O)c1C (stereo not given in full),inactive
23,CCOc1ccc(NS(=O)(=O)c2cc(C(=O)NCCN3CCOCC3)ccc2C)cc1,inactive
24,Cc1c(C(=O)N(Cc2cccc(Br)c2)C2CCS(=O)(=O)C2)oc2ccccc12 (stereo not given),inactive

row,Compound,outcome
1,CC1CCN(C(=O)c2ccc(N3C(=O)C4CCC(C)CC4C3=O)cc2)CC1 (stereo not given),inactive
2,Cc1c(CCOC(=O)CC23CC4CC(CC(C4)C2)C3)sc[n+]1CC(=O)c1ccc(Br)cc1,inactive
3,COc1ccccc1-n1cc([C@@H]2C[C@H]3CN(c4ccccc4)C(=O)[C@]34CCCN24)cn1,inactive
4,O=C(NNc1ccccc1)C(=O)NNS(=O)(=O)c1ccc(CCCl)cc1,inactive
5,O=C(CN1C(=O)c2ccccc2S1(=O)=O)c1ccc(Cl)cc1Cl,inactive
6,NC(=O)NC(CC(=O)NCCc1ccccn1)c1ccccc1Cl (stereo not given),inactive
7,CC1(C)CC(=O)c2c(nc(SCC(=O)Nc3nsc(-c4ccccc4)n3)c(C#N)c2-c2ccccc2)C1,inactive
8,CNS(=O)(=O)c1cccc(C(=O)OCc2cc(C(C)=O)ccc2OC)c1,inactive
9,CCN1C(=O)[C@H]2[C@@H](c3ccc(-c4ccc(OC)cc4)cc3)N3CCC[C@@]3(C(=O)OC)[C@H]2C1=O,inactive
10,Cc1ccc(S(=O)(=O)CCC(=O)OCC(=O)Nc2cc(S(=O)(=O)N3CCOCC3)ccc2C)cc1,inactive
11,CNC(=O)c1nnsc1S(=O)c1ccc(Cl)cc1 (stereo not given),inactive
12,COCCn1c(SCC(=O)/C=C2\N(C)c3ccccc3C2(C)C)nnc1-c1ccncc1,inactive
13,O=C1NCCOC(=O)[C@@H](Cc2ccc(F)cc2)CC/C=C/C[C@@H]1CC(=O)N(CCO)Cc1ccccc1,inactive
14,Cc1cc(=O)oc2c3c(cc(OCC(=O)Nc4ccc(CCO)cc4)c12)OC(C)(C)CC3,inactive
15,COc1c(CC=C(C)C)cc(C2CC(=O)c3c(O)cc(O)cc3O2)cc1CC=C(C)C (stereo not given),inactive
16,O=C(Nc1cc(F)ccc1F)N1CCN(c2ccnc3cc(Cl)ccc23)CC1,inactive
17,COc1ccccc1-n1ccnc(SCC(=O)NCc2ccccc2Cl)c1=O,inactive
18,Cc1ccc(S(=O)(=O)NCCc2cc3ccc(C)cc3[nH]c2=O)cc1,inactive
19,CC[C@H](C)C(=O)O[C@H]1C[C@@H](C)C=C2C=C[C@H](C)[C@H](CC[C@@H]3C[C@@H](O)CC(=O)O3)[C@H]21,inactive
20,COc1ccc(S(=O)(=O)N2CCN(c3cc(-c4ccccc4)nc4ncnn34)CC2)cc1,inactive
21,O=C(CSc1ccccn1)Nc1nonc1[N+](=O)[O-],inactive
22,C=CC[C@H](CC(=O)N(CCO)Cc1ccccc1)C(=O)NC[C@H](OC(=O)[C@@H](CC=C)Cc1ccc(F)cc1)c1ccccc1,inactive
23,C=CCC[C@H](Cc1ccc(F)cc1)C(=O)OC[C@H](Cc1c[nH]c2ccccc12)NC(=O)[C@H](CC=C)CC(=O)N(CCO)Cc1ccccc1,inactive
